# Results published in PubChem BioAssay (NCATS).
# Records with an inconclusive call do not appear. A number with no mark means an inactive call. Calls of active or inactive are those of the source. The call rests on the fitted dose curve; in most records, active means well fitted inhibition curve with a large enough effect; inconclusive means small, poorly fitted or top-dose-only effect; inactive means no such curve, though single readings can be large or run the other way.
# Experiment: qHTS for Inhibitors of the Aldehyde Dehydrogenase Family (ALDH1A2, ALDH1A3, ALDH2, ALDH3A1) (AID 2061307); further: nearly all actives have a fitted effect of over 50% in size; on Potency: test system not described further here
# Conditions: ALDH inhibition qHTS; series mostly up to 50.3 µM; activity change, negative = inhibition: at the top concentration
# On the % scale 0 is the no-effect control and ±100 the full control effect; potency means the concentration at half of the fitted maximal effect.
Structure (SMILES),"activity change, negative = inhibition",Potency
COc1ccccc1CNC(=O)c1ccccc1N,-12.6%,–
CCOC(=O)OC(C)OC(=O)c1csc(-n2[nH]c(-c3ccc(F)c(F)c3)cc2=O)n1 (stereo not given),-28.1%,–
O=C(O)c1csc(-n2nc(C(F)(F)F)cc2-c2ccc(Cl)cc2)n1,-9.54%,–
O=C(Nc1ccc(S(=O)(=O)N2CCOC(c3ccccc3)C2)cc1)c1ccc(CN2CCc3ccccc3C2)cc1 (stereo not given),1.44%,–
COc1ccc2nc(-c3cnn(Cc4ccccc4)c3)sc2c1,-13%,–
COc1ccc(C(=O)c2c(C)n(CC(=O)O)c3cc(OC)ccc23)cc1,-0.648% [at 34.4 µM],–
CN1CCN(CC(=O)N2c3ccc(S(=O)(=O)NCCNC(=O)OC(C)(C)C)cc3C(=O)Nc3cccnc32)CC1,-20.5%,–
O=C(Nc1cccnc1)c1nccs1,-0.621%,–
CCN1CCN(C2c3ccccc3-c3ccc(Br)cc32)CC1 (stereo not given),34.2%,–
Cc1c2c(=O)n(-c3ccccc3)[nH]c2cc(=O)n1Cc1ccco1,–,22.5 µM (active)
COc1ccccc1C(=O)Nc1nnc(SCc2cc(=O)c3ccccc3[nH]2)s1,–,3.98 µM (active)
COc1ccc(-n2c(CSCc3ccccc3)c(C(C)=O)c3cc(O)ccc32)cc1,1.96% [at 34.4 µM],–
COc1cccc2cc(C(=O)Nc3ccc(C)cc3)c(=O)oc12,-25.8% [at 34.4 µM],–
Cn1nnnc1Sc1ncnc2n[nH]c(-c3ccccc3)c12,-26.4%,–
O=C(c1ccco1)N1CCN(Cc2nc3ccccc3c(=O)n2-c2ccccc2C(F)(F)F)CC1,-22.8%,–
CC(=O)Nc1cccc(C(=O)Nc2nc(-c3ccc4c(c3)CCC(=O)N4)cs2)c1,-51.7% [at 34.4 µM],–
COc1ccc(-n2ncc3c2CCCC3NC(=O)c2cccc(OC(F)(F)F)c2)cc1 (stereo not given),–,12.6 µM (active)
Cc1cccc(NC(=O)c2nc(C)n(-c3ccc(F)cc3)n2)n1,0% [at 34.4 µM],–
COc1ccc(C(=O)N=Nc2c(O)n(Cc3c(Cl)cccc3Cl)c3ccccc23)cc1,53.1%,–
O=C(Nc1nnc(Cc2ccccc2)s1)c1ccc(F)c(F)c1,-13.5% [at 34.4 µM],–

Structure (SMILES),"activity change, negative = inhibition",Potency
Nc1ccc(Cn2ccc3c4c(N)nc(N)nc4ccc32)cc1,91.5%,–
O=C1c2ccccc2-c2nnc(-c3ccccc3Cl)cc21,-13.3%,–
COC(=O)c1ccc2c(c1)CCN2C(=O)c1cnn(-c2ccccc2)c1,-31.1% [at 34.4 µM],–
COc1ccc(OC)c(-n2c3c(cc(-c4nnn(-c5ccc(Cl)cc5)n4)c2=O)C(=O)CC(C)(C)C3)c1,–,5.04 µM (active)
Cc1ccc(NS(=O)(=O)c2cc(N[C@@H](C)CO)cc3c2NC(=O)CC3)cc1C,-24.9%,–
Cn1cc2c(=O)n(-c3ccccc3)c(SCc3cccc(F)c3)nc2n1,-0.291% [at 34.4 µM],–
COc1ccc(Nc2nc(N3CCCC3)nc(N3CCOCC3)n2)cc1,10.8%,–
CCOc1ccc(-c2nc3scc(-c4ccc(OC)cc4)c3c(=O)[nH]2)cc1OC,-18.5% [at 34.4 µM],–
Cc1ccccc1Cn1cnc2cc(-c3cccc(NC(=O)Cc4ccccc4)n3)ccc21 (tested in a mixture with another compound),-8.56%,–
Cc1c(P(=S)(c2ccccc2)c2ccccc2)[n+]2ccccc2n1C/C=C/c1cccc(Br)c1,–,3.16 µM (active)
COc1ccc(OC)c(NC(=O)c2cccc(Nc3ncccn3)c2)c1,0.0532% [at 34.4 µM],–
C#CCOC(=O)NCCCC[C@H](N)C(=O)O,-13%,–
COc1ccc(C2Nc3c(OC)ccc(OC)c3C(=O)N2Cc2ccccc2)cc1COc1ccc(NC(C)=O)cc1 (stereo not given),–,2.83 µM (active)
CCn1c(=O)cc(OCC(=O)N2CCN(c3cccc(Cl)c3)CC2)c2ccccc21,-10.8%,–
Fc1ccc(Cn2cnc3ccccc32)cc1Cl,–,8.96 µM (active)
CN(C)CC(=O)NC1CCCc2c1cnn2-c1ccc(OCCOCCOCCNC(=O)OC(C)(C)C)cc1 (stereo not given),-1.55%,–
CC(=O)c1ccc(NC(=O)c2cnn(-c3cccc(F)c3)c2-n2cccc2)cc1,-80.6% [at 34.4 µM],–
COc1ccc(-n2c(C)c(C(=O)c3ccccc3)c3cc(O)ccc32)cc1,3.6% [at 34.4 µM],–
CS(=O)(=O)c1nc(-c2ccc(Br)cc2)cs1,-2.71%,–
COc1ccccc1CN1CCC(N(CCc2ccccc2)Cc2ccccc2)CC1,-18.7%,–
